Results: ChEMBL document CHEMBL1201862, “PubChem BioAssay data set” (2004)
In all, about 53,000 sequences went through this assay and about 3,200 (6%) were called active. No stated cut-off is given here; in the data, active = GI50 up to about 1.1 µM and inactive = higher. Shown is part of a subset that was picked to be rich in actives. Results with a measured potency or affinity are listed apart.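 Method: 48-hour compound exposure of cells in 96-well plates, five concentrations, linear interpolation of endpoints. The concentration for 50% growth inhibition is given as GI50.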

What follows are substances tested on HCC 2998 (assay: NCI tumour cell line growth inhibition, 48 h).

| Substance | GI50 [µM] |
| --- | --- |
| CISPLATIN, CHEMBL11359 | 5.4 |
| [Bis(aminomethyl)tetramethylenesilane]dichloropaltinum(II), CHEMBL2146205 | 25.4 |
| [Bis(aminomethyl)dimethylsilane]tetrachloroplatinum(IV), CHEMBL2146190 | 6.78 |
| [Bis(aminomethyl)ethylmethylsilane]tetrachloroplatinum(IV), CHEMBL2146192 | 2.38 |
| [Bis(aminomethyl)pentamethylenesilane]tetrachloropaltinum(IV), CHEMBL2146204 | 0.313 |
| [Bis(aminomethyl)dimethylsilane]dichloroplatinum (II), CHEMBL2146201 | 10 |
| [Bis(aminomethyl)tetramethylenesilane]tetrachloropaltinum(IV), CHEMBL2146189 | 0.682 |
| mu-(1,7-nanodiamine-N,N')bis-(cis-aminedichloroplatimum (II)), CHEMBL2146215 | 24 |
| [Bis(aminomethyl)pentamethylenesilane]dichloropaltinum(II), CHEMBL2146202 | 3.52 |
